Structures are written as SMILES. About 8,500 (2.5%) of roughly 340,000 compounds were called active.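 Rule for the calls: active = melting temperature shift of at least 10% of the positive control shift, at one fixed dose; inactive = the rest.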 Many of the other results were omitted from the sample, so actives are more common in it than they were.

The assay relates to Glutamate receptor ionotropic, NMDA 3A (GRIN3A) ligand-binding domain. As to the kind of experiment: NR3A LBD thermal stabilization by compounds – biophysical, differential scanning fluorimetry, uHTS, primary screen (AID 1259313). Particulars: at 25 µM, active compounds read high, 0% = protein alone, 100% = glycine-bound protein. (In general: Differential scanning fluorimetry follows unfolding on heating by fluorescence.)
For `O=C(NNC(=O)c1cccc(S(=O)(=O)Nc2ccc(Cl)cc2)c1)c1ccc(=O)[nH]c1`, the Tm shift relative to glycine control was 0.33% (inactive).
Next, `CCOc1ccc(N=C2NC(=O)S/C2=C\c2ccc(O)cc2)cc1`: 15.1% (active).
Consider `COc1ccc(C(=O)NCc2nnc(SCC(=O)NC3=NCCS3)n2C)cc1`, for which the Tm shift relative to glycine control is -1.86% (inactive).
On to `O=C(Nc1ccc(S(=O)(=O)Nc2nccs2)cc1)c1cccc(S(=O)(=O)N2CCOCC2)c1`, for which the Tm shift relative to glycine control is -7.34% (inactive).
For `COc1ccccc1NC(=O)Nc1nnc(Cc2ccc(F)cc2)s1`, the Tm shift relative to glycine control was -6.85% (inactive).
As to `CCOCCCNC(=O)Cc1cc(=O)[nH]c(=O)[nH]1`, the Tm shift relative to glycine control was -1.66% (inactive).
Regarding `Cc1cccc(N=C2NC(=O)/C(=C/c3cn(C)c4ccccc34)S2)c1`, the Tm shift relative to glycine control was 26.7% (active).
Turning to `Cc1ccc(CC2CC(=O)N(c3cc(C)ccc3C)C2=O)cc1` (stereo not drawn), the Tm shift relative to glycine control is -1.45% (inactive).
For the compound `CCN(C(=O)COC(=O)CCOc1cccc(C)c1)c1c(N)n(Cc2ccccc2)c(=O)[nH]c1=O`, the Tm shift relative to glycine control was 0.18% (inactive).
Take `COc1ccc(Cl)cc1NC(=O)NC(C)C(C)(C)C` (stereo not drawn): the Tm shift relative to glycine control was -7.8% (inactive).
As to `CCCCNC(=O)CSc1nc2ccc(NC(=O)CSc3nnc(COc4ccccc4C)n3C)cc2s1`, the Tm shift relative to glycine control was -6% (inactive).
With `O=C(CSc1nnc(-c2ccncc2)o1)NCc1ccc(Cl)cc1` the figure was 1.65% (inactive); with `Cc1ccc(-n2ncc3c(N4CCN(c5ccc(F)cc5)CC4)ncnc32)c(C)c1`, 10.6% (active).
In the case of `COc1ccc(/C=N/Nc2nc(-c3ccc(C)cc3)c(C#N)c(=O)[nH]2)cc1`, the Tm shift relative to glycine control was -2.83% (inactive).
For `C[C@@H]1NC(=O)c2cc([N+](=O)[O-])cc(F)c2NCCC[C@@H](C(N)=O)NC(=O)[C@H](CC(N)=O)NC1=O`, the Tm shift relative to glycine control was 1.79% (inactive).
For the compound `O=C(Nc1c(Br)cc2c(c1Br)Cc1cc([N+](=O)[O-])ccc1-2)C(Cl)Cl`, the Tm shift relative to glycine control is -1.4% (inactive).
As to `CNC(=S)N1CCC(NC(=O)C(Cc2ccc(F)cc2)NC(C)=O)CC1` (stereo not drawn), the Tm shift relative to glycine control is -1.22% (inactive).
In the case of `O=C(COC(=O)c1cccc(Br)c1)Nc1cccc2c1C(=O)c1ccccc1C2=O`, the Tm shift relative to glycine control was 14.9% (active).
For `COc1cc(-c2c(-c3ccc4c(c3)OCO4)noc2C)ccc1F`, the Tm shift relative to glycine control was -2.27% (inactive).
As for `O=C(Nc1ccc(CSc2ccccc2)cc1)c1ccc(CN2CCOCC2)cc1`, the Tm shift relative to glycine control was -2.35% (inactive).
In the case of `O=C(O)C1C2CC2CN1C(=O)c1ccc(Cl)cc1Cl` (stereo not drawn), the Tm shift relative to glycine control is -0.76% (inactive).
With `Cc1ccc(CSc2nc3[nH]ncc3c(=O)[nH]2)cc1` the figure was -1.69% (inactive).
Consider `COc1ccc(C2OCC3(CO2)SC(=O)NC3=O)cc1OC` (stereo not drawn), for which the Tm shift relative to glycine control was -1.38% (inactive).
Next, `O=C(c1ccc(F)cc1)c1c[nH]c(C(=O)NCc2cccnc2)c1`: -1.06% (inactive); `O=C(CCn1nnc2ccccc2c1=O)N[C@@H](Cc1c[nH]c2ccccc12)C(=O)O`: -1.09% (inactive).
With `Cc1cc(NC(=O)c2cc3ccccc3o2)no1` the figure was 2.81% (inactive); with `CCC(C)(C)n1nnnc1CN1CCN(c2nc3ccc(C)cc3cc2C#N)CC1`, 0.62% (inactive); with `O=[N+]([O-])c1ccccc1SNc1ccccn1`, 1.04% (inactive).
As to `O=C1c2ccccc2C(O)N1Cc1ccccc1Cl` (stereo not drawn), the Tm shift relative to glycine control was 12.8% (active).
As for `COC(=O)c1ccc(C2C3=C(Nc4nnnn42)c2ccccc2OC3)cc1` (stereo not drawn), the Tm shift relative to glycine control was -8.44% (inactive).
As to `CCOC(=O)c1ccccc1NC(=O)CSc1nc2c(sc(=S)n2CC)c(=O)[nH]1`, the Tm shift relative to glycine control is 2.58% (inactive).
With `COc1ccc(Nc2ncnc3sc(C)cc23)cc1`, the Tm shift relative to glycine control was -17.1% (inactive).
Turning to `Cc1ccc(C)c(NC(=O)C2CCCN2C(=O)OC(C)(C)C)c1` (stereo not drawn), the Tm shift relative to glycine control is 4.23% (inactive).
For `CC1(NC(=O)CCS(=O)(=O)c2ccc(Cl)cc2)CCS(=O)(=O)C1` (stereo not drawn), the Tm shift relative to glycine control was 1.08% (inactive).
With `O=C(O)c1ccc(NC(=O)c2cn(-c3ccccc3)nc2-c2ccc(Cl)cc2)cc1` the figure was 12% (active).
`O=C(Nc1ccc2c(c1)CCC2)c1cccc(S(=O)(=O)Nc2ccccc2Cl)c1`: the Tm shift relative to glycine control is 14.9% (active).
Regarding `COc1cc2ccccc2cc1C(=O)N(CCN(C)C)c1nc2c(F)cccc2s1`, the Tm shift relative to glycine control was 3.31% (inactive).
With `O=C(Nc1nccs1)C1CCCN1S(=O)(=O)c1cccc2cccnc12` (stereo not drawn), the Tm shift relative to glycine control is 0.08% (inactive).
For `COC(=O)CNS(=O)(=O)c1ccc(Cc2ccc(S(=O)(=O)NCC(=O)OC)cc2)cc1`, the Tm shift relative to glycine control is 1.25% (inactive).
In the case of `CC(=O)Nc1ccc(C(=O)/C=C/c2ccc[nH]2)cc1`, the Tm shift relative to glycine control is 19.4% (active).
With `CCN(CC)c1ccc(NC(=O)c2ccc(Cl)nc2)cc1` the figure was -1.3% (inactive); with `COc1ccc(NC(=O)c2cc(-c3ccc(C)o3)nc3ccccc23)cc1`, 3.74% (inactive).
For `Cn1c(SCC(=O)Nc2cccc(NC(=O)c3cccs3)c2)nnc1-c1ccncc1`, the Tm shift relative to glycine control was 2.57% (inactive).
For `COc1cccc(Cn2cc(/C=N/NC(=O)c3cc(O)cc(O)c3)c3ccccc32)c1`, the Tm shift relative to glycine control was 15.4% (active).
With `CCOc1cnc(C(=O)NNC(=O)c2ccccc2Br)o1` the figure was -1.85% (inactive).
In the case of `COc1cc([N+](=O)[O-])ccc1NC(=O)COC(=O)CCOc1ccc(C)cc1`, the Tm shift relative to glycine control is 2.57% (inactive).
As to `Cc1ccc(N2C(=O)CN=C2Nc2nc(C)cc(C)n2)cc1`, the Tm shift relative to glycine control is -1.23% (inactive).
As to `CSc1ccccc1-c1nnc(-c2ccc(Cl)cc2)o1`, the Tm shift relative to glycine control is 0.54% (inactive).
Regarding `COc1ccc(C(=O)NNS(=O)(=O)c2ccc(C)cc2)cc1`, the Tm shift relative to glycine control is 9.89% (inactive).
For the compound `O=C(Nc1cccc(Br)c1)c1ccc2snnc2c1`, the Tm shift relative to glycine control is -4.74% (inactive).
Take `COC(=O)c1ccc(NC(=O)c2ccco2)cc1`: the Tm shift relative to glycine control is 21.7% (active).
`COc1cccc(CNS(=O)(=O)c2ccc3c(c2)N(C(C)=O)CCS3)c1`: the Tm shift relative to glycine control was 11.5% (active).
In the case of `CC(=O)c1ccc(S(=O)(=O)NC2CC(=O)N(c3ccc4c(c3)OCCO4)C2)cc1` (stereo not drawn), the Tm shift relative to glycine control is 15.5% (active).
As to `COc1cccc(NC(C)=[N+](C)CCNS(=O)(=O)c2ccc(Cl)cc2)c1`, the Tm shift relative to glycine control is -3.14% (inactive).
Take `CCCCOP(=O)(c1ccc(N(C)C)cc1)C(O)c1cc(OC)ccc1OC` (stereo not drawn): the Tm shift relative to glycine control was -0.74% (inactive).
With `Cc1cn(C)c(=O)n(C)c1=O`, the Tm shift relative to glycine control is -0.48% (inactive).
With `O=C(c1cccc(S(=O)(=O)N2CCCCCC2)c1)N1CCN(Cc2ccccc2)CC1`, the Tm shift relative to glycine control is 0.36% (inactive).
Consider `O=C(O)c1ccccc1-c1ccccc1C(=O)Nc1ccccc1Br`, for which the Tm shift relative to glycine control is -1.03% (inactive).

The values above are taken from PubChem BioAssay AID1259313 (Sanford-Burnham Center for Chemical Genomics, 2017).
